In ChEMBL document CHEMBL3988442, “University of Dundee, Small-Polar-MMV Screening Library” (2021):
Screen size: about 69,000 compounds; about 420 (0.61%) showed an effect of 50% or more. Many of the other results were omitted from the sample, so strong results are more common in it than they were.

The compounds below were run against T1, Histidine--tRNA ligase (Leishmania infantum) (UniProt A4I591) (assay: Leishmania infantum Histidine tRNA synthetase (LdHisRS)). Conditions: 30 µM.
T1 sequence (whole entry): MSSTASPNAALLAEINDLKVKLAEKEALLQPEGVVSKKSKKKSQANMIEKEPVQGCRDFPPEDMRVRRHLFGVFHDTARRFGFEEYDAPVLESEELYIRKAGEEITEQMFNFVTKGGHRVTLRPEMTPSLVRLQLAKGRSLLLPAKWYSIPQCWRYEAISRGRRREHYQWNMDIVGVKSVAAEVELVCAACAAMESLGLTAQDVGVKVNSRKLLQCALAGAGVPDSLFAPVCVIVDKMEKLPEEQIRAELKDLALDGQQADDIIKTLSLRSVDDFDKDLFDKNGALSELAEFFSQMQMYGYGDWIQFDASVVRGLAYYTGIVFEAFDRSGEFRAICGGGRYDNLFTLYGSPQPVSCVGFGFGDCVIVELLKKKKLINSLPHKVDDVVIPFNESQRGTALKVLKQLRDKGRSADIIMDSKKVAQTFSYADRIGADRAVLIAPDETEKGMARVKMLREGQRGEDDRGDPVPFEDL
Format: functional
Design: scale not given: in the data most compounds retested in dose-response had high values

| SMILES | Percent Effect [%] |
| --- | --- |
| Cc1cccc(C(=O)N2CCN(S(C)(=O)=O)[C@@H]3CS(=O)(=O)C[C@@H]32)n1 | -2.67 |
| NC(=O)c1ccccc1-n1cc(-c2cccc(C(=O)O)c2)cn1 | 52.6 |
| CN1CC2(CCN(C(=O)c3ccc(=O)n(C)c3)CC2)CC1=O | -38.8 |
| CC(=O)Nc1ccc2nc(CN(C)Cc3snnc3C)ccc2c1 | 61.2 |
| Cc1ccc(CN2CC[C@@H]3OCCN(Cc4ccncc4)[C@H]3CC2)s1 | 15.1 |
| O=C(NCc1cccc(F)c1)Nc1ccn(CCN2CCOCC2)n1 | 11.2 |
| CN(C)CCN1CCO[C@@H]2CCN(C(=O)c3cccn3C)CC[C@H]21 | 52.8 |
| CCS(=O)(=O)N1CCC2(CC1)CC[C@@]1(C(=O)NC)CN(C(C)=O)C[C@@H]21 | 19.7 |
| CNc1cc(C)nc(-c2cc(NC)nc3[nH]ccc23)n1 | -2.04 |
| O=C(c1nc2c(s1)CCCN2CC1CC1)N1CCOCC1 | 94 |
| CS(=O)(=O)NC[C@]12COC[C@H]1CN(C(=O)C1CC=CC1)C2 | -44.5 |
| CC(=O)N1CCCCC1c1nnc2n1CCNC2 (stereo unspecified) | 2.76 |
| c1ncc2c(n1)CN(Cc1nc(-c3ccoc3)no1)CC2 | 34.9 |
| O=C1[C@@H]2CN(c3ncccc3Cl)C[C@]2(C(=O)O)CN1CC1CC1 | 3.28 |
| O=C(NCC1CCCO1)c1nc2c(s1)CCCN2Cc1ccccc1 (stereo unspecified) | 45.8 |
| O=C(CO)N1CCC(F)(F)C2(CCN(c3ccccc3)C2)C1 (stereo unspecified) | 23.1 |
| CCSCCC(C)NC(=O)Nc1cccn(C)c1=O (stereo unspecified) | 29.5 |
| Cc1csc(CN2CC[C@H]3C[C@@H](c4noc(C)n4)O[C@@H]3C2)n1 | 12.9 |
| Cn1ccc(NC(=O)CN2C[C@H]3CC[C@@H]2CN(Cc2ccccn2)C3)n1 | 0 |
| CN(C)C(=O)[C@@H]1CCO[C@@H]2CCN(c3ncccn3)C[C@@H]21 | 0 |
| O=C1CC(c2ccc(C(=O)O)cc2)c2ncn(-c3cccc(Cl)c3)c2N1 (stereo unspecified) | 51.7 |
| c1cc(CN2CCCCC2)cc(NCc2cc[nH]n2)c1 | 15.8 |
| Cc1cccnc1[C@H](C)Nc1nc(-c2cccnc2)nc2c1CNC2 | 54.3 |

| SMILES | Percent Effect [%] |
| --- | --- |
| CN(C)S(=O)(=O)N1CC[C@]2(O)CCN(CCc3cccc(F)c3)C[C@@H]2C1 | 43.4 |
| NC(=O)c1ccc(N2CCCCC2)c(NC(=O)c2ccc(Br)cc2)c1 | 20.4 |
| COc1ccc2c(c1)ncn2C[C@]1(O)CCCN2CCCC[C@@H]21 | 4.2 |
| Cc1nc([C@H]2C[C@H]3CN(C(=O)c4cc(C)c(C)s4)CC[C@@H]3O2)no1 | 20.6 |
| Cc1ccccc1N1CCN(c2nc(N(C)C)nc3c2CCNC3)CC1 | 58.6 |
| O=C(O)[C@]12CCCN(Cc3cccs3)C[C@H]1CN(c1ncccn1)C2 | 22.2 |
| c1ccc(O[C@H]2C[C@@H]3CN(Cc4cnccn4)C[C@@H]3C2)cc1 | 15.9 |
| CC(=O)N(Cc1noc(C)n1)C1CCN(Cc2cccc(C#N)c2)C1 (stereo unspecified) | 63.2 |
| CN(C)C(=O)COCC1CN(Cc2ccco2)Cc2ncn(C)c21 (stereo unspecified) | 20.8 |
| CN(Cc1cccnc1)[C@@H]1CN(Cc2ccccn2)[C@@H]2CCCO[C@H]12 | 8.33 |
| c1cncc(N2CCC3(CCCN(c4ccncc4)C3)CC2)c1 | 15.3 |
| Cc1cccc(C(=O)N2CC[C@@H]3CN(c4ncccn4)CCO[C@@H]3C2)c1 | 10 |
| O=C([C@@H]1CCO[C@@H]2CCN(CC3CC3)C[C@H]21)N1CCCCO1 | 17.9 |
| Cc1cnc(CNCc2cnc(-c3ccccc3C)s2)cn1 | 11.7 |
| CSc1nc(N)cc(N2C[C@@H]3CC[C@H](C2)N(Cc2cscn2)C3=O)n1 | 11 |
| CO[C@@H]1CC[C@H]2[C@H]1OCCN2C(=O)c1ccc(C)nc1 | 7.02 |
| CN(CC1CCCCO1)c1nc(-c2cccnc2)nc2c1CCNC2 (stereo unspecified) | 9.95 |
| O=S(=O)(c1cccnc1)N1C[C@@H]2CC[C@H](C1)N(Cc1ccccn1)C2 | 7.53 |
| NC(=O)C1CCN(C(=O)Cc2cnc(-c3c(Cl)cccc3Cl)s2)CC1 | 12.1 |
| Cc1nc(-c2cc(F)c3c(c2)CC(CN)O3)c[nH]1 (stereo unspecified) | 26.2 |
| CC(=O)N1CCN(C(=O)CNc2ccc3sccc3c2)CC1 | 27.2 |
| Cn1cccc(NC(=O)N2CCC(Cc3ccccc3)C2)c1=O (stereo unspecified) | 106 |
| Cc1ccoc1C(=O)N1CC[C@H]2[C@@H]1CCC(=O)N2c1cccnc1 | 23 |

| SMILES | Percent Effect [%] |
| --- | --- |
| Cn1ccnc1CN1CCCC(Cc2ccnc3ccncc23)CC1 (stereo unspecified) | 43.3 |
| Cc1ccc(-c2nnc(CN3CCc4nn(C)c(=O)cc4C3)o2)cc1 | 106 |
| Cc1cccc(CN2C[C@H]3OC(=O)N(CCCN4CCOCC4)[C@H]3C2)n1 | 22.3 |
| O=C(C1CCOCC1)N1CCO[C@H]2[C@H](Oc3cccnc3)CC[C@@H]21 | 9.68 |
| Cc1cccc(C(=O)N2C[C@@H]3CCN(c4cccnc4)C[C@@H]3C2)c1 | 6.57 |
| O=C(c1ccncc1)N1C[C@@H]2CC[C@H](C1)N(C(=O)N1CCOCC1)C2 | 12.6 |
| O=C1N(CC2CC2)CCC12CCN(c1ncccn1)CC2 | 24.4 |
| CN1CCN(C[C@@H]2OC[C@H]3CN(CCc4ccccc4)CC[C@H]32)CC1 | 22.6 |
| Cn1cc(CN2CCC[C@]3(C(=O)O)CN(c4ncccn4)C[C@@H]3C2)cn1 | 27.8 |
| COC(=O)c1ccc(OC)c(Cn2cc(Br)cn2)c1 | 1.12 |
| Cc1nnc([C@@H]2CC[C@@H]3[C@@H](CCN3C3CCOCC3)O2)o1 | 2.63 |
| Cc1nc(CN2C[C@@H]3CN(C(=O)c4cnccn4)C[C@@H]3C2=O)cs1 | 2.94 |
| CC(=O)N1C[C@@H]2CC[C@H](C1)N(C(=O)CCc1n[nH]c3c1CCCC3)C2 | 17.7 |
| c1csc(N2CCN(c3ncnc4sccc34)CC2)n1 | 27.1 |
| Cn1cc(Br)cc(NC(=O)CC2CCC2)c1=O | 103 |
| COc1ccsc1C(=O)Nc1cc(CN2CCOCC2)ccc1C | -11.1 |
| Cc1nnc(N2C[C@H](OCc3cccnc3)[C@H]3OCCC[C@H]32)s1 | 24.3 |
| c1ccc(-c2cc(CN3CCCC(Cn4cncn4)C3)on2)cc1 (stereo unspecified) | 8.55 |
| CNc1[nH]nc(N)c1NC(=O)c1ccccc1 | 87.5 |
| CS(=O)(=O)N1C[C@H]2CCC[C@@]2(COc2ccccn2)C1 | 10.3 |
| CCn1ncnc1C1CC(=O)NCc2nc(N3CCOCC3)sc21 (stereo unspecified) | 25.3 |
| NC(=O)c1cnc2n1CCN(C(=O)c1ccc(-c3cc[nH]n3)cc1)C2 | 14.9 |
| O=C(c1ccnnc1)N1C[C@H]2CN(Cc3cccc(F)c3)C(=O)[C@H]2C1 | 0.917 |

| SMILES | Percent Effect [%] |
| --- | --- |
| CN(C)C(=O)CN1C[C@@H]2CC[C@H](C1)N(Cc1ccc3nsnc3c1)C2 | 11.3 |
| Cc1ccc(C(=O)N2C[C@@H]3COC[C@]3(COc3cccnc3)C2)cn1 | 7.52 |
| CS(=O)(=O)N1C[C@H](NC(=O)c2ccno2)[C@@H]2OCCC[C@@H]21 | 10 |
| CCCn1nc2c(cc1=O)CN(c1ncnc3sccc13)CC2 | 15.3 |
| Cn1nc2c(cc1=O)CN(Cc1coc(-c3ccc(F)cc3)n1)CC2 | 90.3 |
| CN(C)C(=O)N1CC2(CCOCC2)c2cc(NS(=O)(=O)C3CC3)ccc21 | 15.4 |
| CCC1=N[C@@]2(CC[C@@H]3CN(CC(C)C)C[C@@H]32)C(=O)N1 | 11.1 |
| Cc1nc(C(=O)N2CCN(C(=O)C3CCC3)[C@@H]3CS(=O)(=O)C[C@@H]32)cs1 | 2.67 |
| O=C(c1ccncc1)N1C[C@@H]2CCN(c3cccnc3)C[C@@H]2C1 | 23.5 |
| COc1ccccc1CN(C)C(=O)CN1CC(n2nc(C)cc2C)C1 | 40.2 |
| O=C(NCC1(O)CCC1)c1c(O)cc(F)cc1F | -2.17 |
| O=C1CC(c2ccccc2F)c2c(n3ccsc3nc2=O)N1 (stereo unspecified) | 11.7 |
| COc1ccc2c(c1)CC(NCc1cccc(OCC(N)=O)c1)CC2 (stereo unspecified) | 59 |
| CN(C)C(=O)[C@H]1C[C@@H]2CN(c3ncccn3)C[C@H]1O2 | 22.2 |
| Cc1ccc(CN2C[C@@H]3CN(CC4CCOCC4)CCO[C@@H]3C2)s1 | 19 |
| CN(C)C(=O)c1cccc(NC(=O)Cc2cc(F)ccc2F)n1 | 19.7 |
| O=C1NCCN1C1CCN(Cc2coc(-c3ccc(F)cc3)n2)CC1 | 9.82 |
| COc1ccc(C2CC(=O)NCc3nc(N(C)C)sc32)c(O)c1 (stereo unspecified) | 10.8 |
| Cc1cc(CNc2ccc3nc(C4CC4)sc3c2)no1 | 27.6 |
| COc1ccc(OC)c(C2CC(=O)Nc3nc(N4CCOCC4)sc32)c1 (stereo unspecified) | 102 |
| CCC(CC)C(=O)Nc1ccc2oc(=O)n(CCN(C)C)c2c1 | 15.2 |
| CNc1cc2c(nn1)CCN(C(=O)c1coc(Br)c1)C2 | 52.2 |
| COc1nccnc1-c1cc(NC2CCCC2)nc2[nH]ccc12 | 6.38 |

| SMILES | Percent Effect [%] |
| --- | --- |
| CN(CCN1CCOCC1)C(=O)CCCc1ccccc1 | 11.4 |
| Cc1nc(CN2CCO[C@H]3CN(C(=O)c4cccn4C)C[C@H]32)cs1 | 10.5 |
| CCN1CCN(Cc2coc(-c3cccc(F)c3)n2)CC1 | 21.9 |
| CC(C(=O)NCc1ccc(N2CCNC(=O)C2)cc1)n1cncn1 (stereo unspecified) | 52 |
| CCCSCC(=O)N1C[C@H]2CC[C@@H]1CN(c1ncccn1)C2 | 4.17 |
| CN1[C@H](CN2CCCC2)C[C@@H]2CN(C(=O)c3ccsc3)CC[C@@H]21 | 0.917 |
| CCc1cc(C(C)Nc2nc(-c3cccnc3)nc3c2CNC3)on1 (stereo unspecified) | 17.1 |
| c1ccc(Oc2cccc(OC34CCCN(CC3)C4)c2)cc1 (stereo unspecified) | 51 |
| Cc1ccc(OCC(=O)N2C[C@@H]3CN(C)CCO[C@@H]3C2)cc1 | 5.17 |
| CC(C)c1cc(NC(=O)CN2CCc3nn(C)c(=O)cc3C2)on1 | 78.8 |
| Cc1ccncc1C(=O)N1CC[C@@]2(O)CCN(C3CCCCC3)C[C@H]2C1 | 14.5 |
| O=C([C@H]1C[C@@H]2CCN(c3cccc(F)c3)C[C@H]2O1)N1CCCCO1 | 22.2 |
| CCC(C)CNc1ccc2oc(COC)nc2c1 (stereo unspecified) | 94.2 |
| Cc1ncsc1C(=O)N1CC[C@@H]2[C@@H](CC1)OCCN2c1cccnc1 | 10.5 |
| O=C(N[C@H]1CCCC[C@@H]1O)c1ccc2nc(-c3ccccc3)[nH]c2c1 | 3.96 |
| CN1CCO[C@@H]2CN(C(=O)NCc3ccccc3)CC[C@@H]2C1 | 4.54 |
| COCCN1C[C@@H]2CCCO[C@@H]2[C@H](NC(=O)c2cnccn2)C1 | 11.3 |
| CCn1nc(C)c(CN(CCOC)C(=O)c2cnc(C)nc2O)c1C | 20 |
| Cc1ccc(NS(=O)(=O)c2cnn(-c3ccccc3)c2)c(C(=O)O)c1 | 69.6 |
